Measurements from PubChem BioAssay AID2732 (Emory University Molecular Libraries Screening Center, 2010).
The whole screen tested about 220,000 compounds, of which about 8,200 (3.7%) were called active. This excerpt belongs to a sample that is enriched for actives. Unmarked numbers belong to inactive results.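 Rule for the calls: active = compounds that reduced the stress-induced luciferase reporter signal by more than about 70% of percent inhibition (limit read from the data); inactive = the rest.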

Experiment: blockers of ER-stress CHOP reporter expression – cell-based, unfolded protein response, luciferase reporter, primary screen (AID 2732);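 note: 0% = tunicamycin plus vehicle and 100% = wells without tunicamycin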
Conditions: CHO-K1 CHOP-promoter luciferase, tunicamycin-induced, 15-18 h; at 10 µM; stronger effect = higher value

Row | SMILES | inhibition
1 | COc1ccccc1C1C2=C(COC2=O)Nc2cc3c(cc21)OCO3 (stereo unspecified) | 23.1%
2 | COc1ccc(NC(=S)Nc2ccccc2Cl)cn1 | 1.96%
3 | CC/C=C/C(=O)N1CC2(CC(c3cccc(NC(=O)CC)c3)=NO2)C[C@H]1C(N)=O (stereo partly specified) | -5.15%
4 | COCCN(C(=S)Nc1cccc(Cl)c1C)C(C)c1ccco1 (stereo unspecified) | 42.5%
5 | O=C(Oc1ccccc1)c1ccc2nccnc2c1 | -6.68%
6 | CC(C)(C)NC(=O)/C(=C/c1cccnc1)NC(=O)c1ccco1 | 12.6%
7 | COCC(=O)N=Nc1c(O)[nH]c2ccccc12 | -14.7%
8 | O=[N+]([O-])c1cc([N+](=O)[O-])c2cccnc2c1O | 16.7%
9 | O=C(Nc1ccc(CSc2ccccc2)cc1)c1ccc(CN2CCOCC2)cc1 | 79.5% (active)
10 | Cc1ccc2nc(NC(=O)C3CCN(S(=O)(=O)c4ccc5c(c4)oc(=O)n5C)CC3)sc2c1 | 80.1% (active)
11 | CCc1ccc(NC(=O)Cn2nc(C)c([N+](=O)[O-])c2C)cc1 | 14.9%
12 | C=CCC(Nc1ccccc1)c1cccc(OC)c1OC (stereo unspecified) | 29.3%
13 | CCCc1nc(NCc2ccc3c(c2)OCO3)c2nnn(Cc3ccccc3Cl)c2n1 | 70.4% (active)
14 | CN1CCN(c2ncc3c(n2)CC(c2ccccc2F)CC3=O)CC1 (stereo unspecified) | 15.3%
15 | NC(=O)[C@H]1CC2(CC(c3cccc(NC(=O)[C@H]4CCC(=O)N4)c3)=NO2)CN1C(=O)c1ccccc1C(=O)c1ccccc1 (stereo partly specified) | -11.9%
16 | N#CC(C(=O)c1ccc(S(=O)(=O)N2CCCCCC2)cc1)c1nc2ccccc2[nH]1 (stereo unspecified) | 101% (active)
17 | Cc1ccc(C(=O)N2CCCC(c3ccccc3)=N2)cc1 | 78.5% (active)
18 | C=CC(COCc1ccccc1)N(Cc1ccccc1)S(=O)(=O)c1ccccc1Br (stereo unspecified) | 13.4%
19 | O=C(NCC(c1cccs1)N1CCOCC1)c1cc(-c2ccccn2)nc2ccccc12 (stereo unspecified) | 7.03%
20 | NC(=O)Cc1ccc2c(c1)[nH]c1ccccc12 | -13.9%
21 | CC1Cc2ccccc2N1CC(=O)Nc1ccc(S(N)(=O)=O)cc1 (stereo unspecified) | -11.8%

Row | SMILES | inhibition
22 | COc1ccc(OCC(=O)Nc2nnc(-c3ccco3)s2)cc1 | 28.2%
23 | Cc1nc2c(ncn2-c2ccccc2)c(=O)n1NC(=O)CN1CCCC1 | 9.81%
24 | COc1ccc(CCNC(=O)C(=O)Nc2ccc3nc4n(c(=O)c3c2)CCCCC4)cc1OC | 8.36%
25 | COc1ccc(Cl)cc1S(=O)(=O)N1CCC(O)(c2ccc(Cl)cc2)CC1 | 19.7%
26 | CCC(C)(C)c1ccc(Oc2ccc(NC(=O)COC(=O)C3=COCCO3)cc2)cc1 | 80.4% (active)
27 | O=C(CCl)Nc1ccc(Sc2ccc(NC(=O)CCl)cc2)cc1 | 106% (active)
28 | CC12CCC(C(=O)N3CCN(c4ncccn4)CC3)(c3nc4ccccc4nc31)C2(C)C (stereo unspecified) | 81.3% (active)
29 | CN1CCN(c2cc3c(cc2F)c(=O)c(C(=O)O)cn3CCF)CC1 | 2.99%
30 | O=C(Cn1nnc(N2CCCCC2)n1)c1ccc(Cl)c(Cl)c1 | 6.73%
31 | CCCCOC(=O)c1[nH]c(C)c(C(=O)OC)c1C | -2.34%
32 | O=C1/C(=C/c2cccs2)SC(=S)N1C1CCS(=O)(=O)C1 (stereo unspecified) | 8.4%
33 | O=S(=O)(/N=C(/Nc1ccccn1)c1ccccc1)c1ccc(Cl)cc1 | 8.33%
34 | COc1ccc(/C=N/NC(=O)c2ccccc2)cc1OS(=O)(=O)c1ccccc1 | 7.47%
35 | Cn1c(=O)c2c(nc(NCCc3ccccc3)n2Cc2ccccc2)n(C)c1=O | 61.2%
36 | Cc1ccc(C(=O)c2c(NC(=O)c3ccncc3)sc3c2CCCC3)cc1 | 73.2% (active)
37 | COc1ccc(OCCC(=O)c2ccc(OC)cc2)cc1 | -4.29%
38 | CCn1c(CNC(=O)c2ccco2)nnc1SCC(=O)Nc1cccc(F)c1 | -0.15%
39 | CCOC(=O)c1ccc(N2C(=O)CC(N3CCN(C(=O)c4ccccc4)CC3)C2=O)cc1 (stereo unspecified) | 14.7%
40 | O=C(NCc1ccccc1Cl)NC(=O)c1csc([N+](=O)[O-])c1 | -5.11%
41 | Cc1ccc2nc(Nc3ncc4c(n3)CC(C)(C)CC4=O)nc(C)c2c1 | 7.17%
42 | Cc1ccc2c(c1)c1ncn(Cc3ccc(F)cc3)c(=O)c1n2C | 21.6%

Row | SMILES | inhibition
43 | COc1ccc(Cl)cc1NC(=O)CCN1CCOCC1 | 5.05%
44 | COc1ccc(Nc2nc(Cl)nc(NCc3ccco3)n2)cc1 | 85% (active)
45 | CC(C)(C)c1ccc(Oc2ccc(N)cc2)cc1 | 107% (active)
46 | C=CCn1c(-c2ccc(Cl)cc2)ccc(C#N)c1=O | 82.2% (active)
47 | COc1ccccc1NC(=O)CSc1nc2sc(C)c(C)c2c(=O)n1Cc1ccco1 | -22.1%
48 | COC(=O)CNS(=O)(=O)c1ccc(OC)cc1 | 3.65%
49 | CC(=O)NC(=S)Nc1ccc(NC(=S)NC(=O)c2ccc([N+](=O)[O-])cc2)cc1 | -4.53%
50 | CCOC(=O)CC1C(=O)NCCN1c1nc2c(C)cccn2c(=O)c1/C=C1\SC(=S)N(C(C)CC)C1=O (stereo unspecified) | 5.91%
51 | CCCCNC(=O)c1c[nH]c2ccc(S(=O)(=O)Nc3ccc(OCC)cc3)cc2c1=O | 100% (active)
52 | CNc1ccc([N+](=O)[O-])cc1C(=O)O | -14.2%
53 | COc1ccc(NC(=O)COC(=O)CNC(=O)C2CCCCC2)cc1 | 9.71%
54 | CCn1c(/C=C/c2ccc([N+](=O)[O-])o2)nc2ccccc2c1=O | 5.31%
55 | OC(c1nnc(-c2ccccc2)o1)c1cccs1 (stereo unspecified) | -26.1%
56 | Cc1ccc(NC(=O)Nc2cccc(C(F)(F)F)c2)nc1 | -25.1%
57 | Cc1cc(C2=NNC(=Nc3ccc(S(=O)(=O)N4CCOCC4)cc3)SC2)c(C)n1CC1CCCO1 (stereo unspecified) | 6.71%
58 | O=C1C(Cc2ccc(O)cc2)NC(=S)N1Cc1ccccc1 (stereo unspecified) | -7.09%
59 | Cc1nc(/N=C(\N)NC(=O)NC2CCCCC2)nc2ccccc12 | 33.5%
60 | COC(=O)c1ccccc1OCC(=O)N1CCN(c2ccc(Cl)cc2)CC1 | 22.2%
61 | CCCc1c(C(=O)Nc2ccc(F)cc2)cnn1-c1ccccc1 | 14.9%
